Reference: the supplement of paper PMC9694430
Values joined by “and” are separate entries in the source; they are usually repeats but may differ in a detail not shown here. Equal values may be shown once.

tested on: LOC_OS01G51400-cb002; assay: thermal shift delta Tm vs DMSO control; higher = stronger stabilization (binding); conditions: 12.5 µM; protein concentration 2 µM
How it was run: (§1)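 The melting temperature shift given here is a triplicate mean, measured against protein that received only DMSO. Melting temperatures came from Boltzmann fits of differential scanning fluorimetry data on E. coli-expressed, purified rice kinase domain constructs. Each 19.5 μl well contained 2 μM kinase, 100 mM potassium phosphate pH 7.5, 150 mM NaCl, 10% glycerol, 5 × SYPRO Orange and compound in DMSO. Plates were scanned from 25°C to 95°C at 0.05°C/s.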

Row | SMILES | thermal shift delta Tm
1 | COc1cc(N2CCN(C)CC2)ccc1Nc1nccc(-c2cn(C)c3cnccc23)n1 | 0.19 °C
2 | CN1CCN(c2nc(C3=C(c4c[nH]c5ccccc45)C(=O)NC3=O)c3ccccc3n2)CC1 [Sotrastaurin] | 0.38 °C
3 | CCN(CC)CCCC(C)Nc1nc(C)cc(Nc2ccc3nc(C)cc(N)c3c2)n1 (stereo unspecified) | 0.05 °C
4 | CN(C)C[C@@H]1CCn2cc(c3ccccc32)C2=C(C(=O)NC2=O)c2cn(c3ccccc23)CCO1 | -0.02 °C
5 | CCn1c2ccccc2c2cc(Nc3ccnc(NCCCN4CCOCC4)n3)ccc21 | 0.13 °C
6 | O=C1NCCc2[nH]c(-c3ccncc3)cc21 | 0.19 °C
7 | Oc1cc(O)cc(/C=C/c2ccc(O)c(O)c2)c1 [Piceatannol] | 0.39 °C
8 | CC(C)(C#N)c1ccc(N2C(=O)OCc3cnc4ccc(-c5cnc6ccccc6c5)cc4c32)cc1 | 0.65 °C
9 | N#CCNC(=O)c1ccc(-c2ccnc(Nc3ccc(N4CCOCC4)cc3)n2)cc1 [Momelotinib (CYT387)] | 0.13 °C
10 | Cc1cc(C(=O)Nc2nc3cccc(Cl)c3n2[C@@H]2CCCCN(C(=O)/C=C/CN(C)C)C2)ccn1 [Nazartinib (EGF816, NVS-816)] | 0.04 °C
11 | COc1cc(OC)cc(N(CCNC(C)C)c2ccc3ncc(-c4cnn(C)c4)nc3c2)c1 | 0.26 °C
12 | O=C1c2ccc(Nc3ccc(F)cc3F)cc2CCc2ccc(OC[C@H](O)CO)cc21 [Skepinone-L] | -0.11 °C
13 | O=C1CCc2c(Oc3ccc4c(c3)[C@@H]3[C@H](O4)[C@H]3c3nc4cc(C(F)(F)F)ccc4[nH]3)ccnc2N1 [Lifirafenib (BGB-283)] | 0.55 °C
14 | N#C/C(=C(/N)Sc1ccc(N)cc1)c1ccccc1C(F)(F)F | -0.05 °C
15 | COc1ccc(CC(=O)Nc2nc3c(s2)CCc2ccccc2-3)cc1OC | -0.32 °C
16 | CCn1c(-c2nonc2N)nc2c(C#CC(C)(C)O)ncc(OC[C@H]3CCCNC3)c21 | 0.09 °C
17 | Cn1cc(-c2ccc3nnc(Sc4ccc5ncccc5c4)n3n2)cn1 | 0.08 °C
18 | CCc1nc(C(N)=O)c(Nc2ccc(N3CCC(N4CCN(C)CC4)CC3)c(OC)c2)nc1NC1CCOCC1 [Gilteritinib (ASP2215)] | 0.63 °C
19 | CC(C)(CCCCCC(O)CCCCCC(C)(C)C(=O)O)C(=O)O | 0.29 °C

Row | SMILES | thermal shift delta Tm
20 | CCN1CCN(Cc2ccc(Nc3ncc(F)c(-c4cc(F)c5nc(C)n(C(C)C)c5c4)n3)nc2)CC1 | 0.13 °C
21 | Cc1cnc(NC(=O)Nc2cc(Br)c(C)cc2OC[C@@H]2CNCCO2)cn1 | 0.02 °C
22 | CCn1c(=O)c(-c2ccc(Cl)cc2Cl)cc2cnc(Nc3ccc(N4CCNCC4)c(F)c3)nc21 | -0.48 °C
23 | C=CC(=O)Nc1cccc(Oc2nc(Nc3ccc(N4CCN(C)CC4)cc3OC)ncc2Cl)c1 | 0.48 °C
24 | CCS(=O)(=O)Nc1ccc2c(c1)/C(=C(/Nc1ccc(CN3CCCCC3)cc1)c1ccccc1)C(=O)N2 [Hesperadin] | 0.3 °C
25 | COCCOc1cnc2ccn([C@H](C)c3nnc4c(F)cc(-c5cnn(C)c5)cn34)c(=O)c2c1 | 0.32 °C
26 | COc1ccc(-c2cc3c(C)nc(N)nc3n([C@H]3CC[C@H](OCCO)CC3)c2=O)cn1 | 0.45 °C
27 | CS(=O)(=O)c1ccc(-c2cnc(N)c(C(=O)Nc3ccccc3)n2)cc1 | 0.3 °C
28 | C=CC(=O)Nc1ccc(CN2C(=O)N(c3cc(OC)cc(OC)c3)Cc3cnc(Nc4ccc(N5CCN(C)CC5)cc4)nc32)cc1 | 0.02 °C
29 | c1ccc(-c2[nH]ncc2-c2ccnc3ccccc23)nc1 | 0.03 °C
30 | COc1ccc(Cl)c(Nc2nc3ccccc3nc2NS(=O)(=O)c2cccc(NC(=O)C(C)(C)N)c2)c1 [Pilaralisib (XL147)] | 1.3 °C
31 | CN1CCN(CCOc2cc(OC3CCOCC3)c3c(Nc4c(Cl)ccc5c4OCO5)ncnc3c2)CC1 [Saracatinib (AZD0530)] | 0.26 °C
32 | COc1cc2nccc(Oc3ccc(NC(=O)C4(C(=O)Nc5ccc(F)cc5)CC4)cc3)c2cc1OC [Cabozantinib malate (XL184)] | 0.63 °C
33 | Cc1cc(C)c(/C=C2\C(=O)Nc3ccccc32)[nH]1 [Semaxanib (SU5416)] | 0.58 °C
34 | NC(=O)c1ncn([C@@H]2O[C@H](CO)[C@@H](O)[C@H]2O)c1N [AICAR (Acadesine)] | 0.32 °C
35 | CN(c1ncccc1CNc1nc(Nc2ccc3c(c2)CC(=O)N3)ncc1C(F)(F)F)S(C)(=O)=O | 1.29 °C and 1.71 °C
36 | O=c1cc(N2CCOCC2)oc2c1ccc1ccccc12 | -0.05 °C
37 | CCn1c(-c2nonc2N)nc2cnc(Oc3cccc(NC(=O)c4ccc(OCCN5CCOCC5)cc4)c3)cc21 | 0.31 °C
38 | OC1CCC(Oc2cccc3cnc(Nc4ccc5nc[nH]c5c4)nc23)CC1 (stereo unspecified) | 1.07 °C

tested on: T1, LOC_OS01G52050-cb004; assay: as above; conditions: 12.5 µM; protein concentration 2 µM
T1 sequence (whole entry): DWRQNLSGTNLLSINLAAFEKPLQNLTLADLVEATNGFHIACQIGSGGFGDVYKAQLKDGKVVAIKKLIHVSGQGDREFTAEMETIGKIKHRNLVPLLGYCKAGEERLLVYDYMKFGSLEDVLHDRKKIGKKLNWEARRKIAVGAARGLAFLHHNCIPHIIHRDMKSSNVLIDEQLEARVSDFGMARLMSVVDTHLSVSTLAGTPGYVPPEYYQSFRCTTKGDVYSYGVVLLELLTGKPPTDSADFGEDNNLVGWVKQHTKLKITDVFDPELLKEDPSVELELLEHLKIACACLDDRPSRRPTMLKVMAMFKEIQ
How it was run: as §1

Row | SMILES | thermal shift delta Tm
39 | COc1cc(N2CCN(C)CC2)ccc1Nc1nccc(-c2cn(C)c3cnccc23)n1 | 1.15 °C
40 | CN1CCN(c2nc(C3=C(c4c[nH]c5ccccc45)C(=O)NC3=O)c3ccccc3n2)CC1 [Sotrastaurin] | -0.06 °C
41 | CCN(CC)CCCC(C)Nc1nc(C)cc(Nc2ccc3nc(C)cc(N)c3c2)n1 (stereo unspecified) | 0.12 °C
42 | CN(C)C[C@@H]1CCn2cc(c3ccccc32)C2=C(C(=O)NC2=O)c2cn(c3ccccc23)CCO1 | -0.62 °C
43 | CCn1c2ccccc2c2cc(Nc3ccnc(NCCCN4CCOCC4)n3)ccc21 | 0.07 °C
44 | O=C1NCCc2[nH]c(-c3ccncc3)cc21 | 1.31 °C
45 | Oc1cc(O)cc(/C=C/c2ccc(O)c(O)c2)c1 [Piceatannol] | 1.1 °C
46 | CC(C)(C#N)c1ccc(N2C(=O)OCc3cnc4ccc(-c5cnc6ccccc6c5)cc4c32)cc1 | 0.6 °C
47 | N#CCNC(=O)c1ccc(-c2ccnc(Nc3ccc(N4CCOCC4)cc3)n2)cc1 [Momelotinib (CYT387)] | 3.27 °C
48 | Cc1cc(C(=O)Nc2nc3cccc(Cl)c3n2[C@@H]2CCCCN(C(=O)/C=C/CN(C)C)C2)ccn1 [Nazartinib (EGF816, NVS-816)] | 0.96 °C
49 | COc1cc(OC)cc(N(CCNC(C)C)c2ccc3ncc(-c4cnn(C)c4)nc3c2)c1 | 2.05 °C
50 | O=C1c2ccc(Nc3ccc(F)cc3F)cc2CCc2ccc(OC[C@H](O)CO)cc21 [Skepinone-L] | 0.04 °C
51 | O=C1CCc2c(Oc3ccc4c(c3)[C@@H]3[C@H](O4)[C@H]3c3nc4cc(C(F)(F)F)ccc4[nH]3)ccnc2N1 [Lifirafenib (BGB-283)] | 2.71 °C
52 | N#C/C(=C(/N)Sc1ccc(N)cc1)c1ccccc1C(F)(F)F | 0.3 °C
53 | COc1ccc(CC(=O)Nc2nc3c(s2)CCc2ccccc2-3)cc1OC | 2.89 °C
54 | CCn1c(-c2nonc2N)nc2c(C#CC(C)(C)O)ncc(OC[C@H]3CCCNC3)c21 | 0.04 °C
55 | Cn1cc(-c2ccc3nnc(Sc4ccc5ncccc5c4)n3n2)cn1 | 0.42 °C
56 | CCc1nc(C(N)=O)c(Nc2ccc(N3CCC(N4CCN(C)CC4)CC3)c(OC)c2)nc1NC1CCOCC1 [Gilteritinib (ASP2215)] | 8.54 °C
57 | CC(C)(CCCCCC(O)CCCCCC(C)(C)C(=O)O)C(=O)O | 0.02 °C

Row | SMILES | thermal shift delta Tm
58 | CCN1CCN(Cc2ccc(Nc3ncc(F)c(-c4cc(F)c5nc(C)n(C(C)C)c5c4)n3)nc2)CC1 | 1.08 °C
59 | Cc1cnc(NC(=O)Nc2cc(Br)c(C)cc2OC[C@@H]2CNCCO2)cn1 | 2.33 °C
60 | CCn1c(=O)c(-c2ccc(Cl)cc2Cl)cc2cnc(Nc3ccc(N4CCNCC4)c(F)c3)nc21 | 5.06 °C
61 | C=CC(=O)Nc1cccc(Oc2nc(Nc3ccc(N4CCN(C)CC4)cc3OC)ncc2Cl)c1 | 0.54 °C
62 | CCS(=O)(=O)Nc1ccc2c(c1)/C(=C(/Nc1ccc(CN3CCCCC3)cc1)c1ccccc1)C(=O)N2 [Hesperadin] | 6.95 °C
63 | COCCOc1cnc2ccn([C@H](C)c3nnc4c(F)cc(-c5cnn(C)c5)cn34)c(=O)c2c1 | 0.4 °C
64 | COc1ccc(-c2cc3c(C)nc(N)nc3n([C@H]3CC[C@H](OCCO)CC3)c2=O)cn1 | 0.16 °C
65 | CS(=O)(=O)c1ccc(-c2cnc(N)c(C(=O)Nc3ccccc3)n2)cc1 | 0.77 °C
66 | C=CC(=O)Nc1ccc(CN2C(=O)N(c3cc(OC)cc(OC)c3)Cc3cnc(Nc4ccc(N5CCN(C)CC5)cc4)nc32)cc1 | 0.08 °C
67 | c1ccc(-c2[nH]ncc2-c2ccnc3ccccc23)nc1 | 0.61 °C
68 | COc1ccc(Cl)c(Nc2nc3ccccc3nc2NS(=O)(=O)c2cccc(NC(=O)C(C)(C)N)c2)c1 [Pilaralisib (XL147)] | 4.64 °C
69 | CN1CCN(CCOc2cc(OC3CCOCC3)c3c(Nc4c(Cl)ccc5c4OCO5)ncnc3c2)CC1 [Saracatinib (AZD0530)] | 1.72 °C
70 | COc1cc2nccc(Oc3ccc(NC(=O)C4(C(=O)Nc5ccc(F)cc5)CC4)cc3)c2cc1OC [Cabozantinib malate (XL184)] | 0.38 °C
71 | Cc1cc(C)c(/C=C2\C(=O)Nc3ccccc32)[nH]1 [Semaxanib (SU5416)] | 1.59 °C
72 | NC(=O)c1ncn([C@@H]2O[C@H](CO)[C@@H](O)[C@H]2O)c1N [AICAR (Acadesine)] | 0.33 °C
73 | CN(c1ncccc1CNc1nc(Nc2ccc3c(c2)CC(=O)N3)ncc1C(F)(F)F)S(C)(=O)=O | 5.25 °C and 6.24 °C
74 | O=c1cc(N2CCOCC2)oc2c1ccc1ccccc12 | 0.24 °C
75 | CCn1c(-c2nonc2N)nc2cnc(Oc3cccc(NC(=O)c4ccc(OCCN5CCOCC5)cc4)c3)cc21 | 0.93 °C
76 | OC1CCC(Oc2cccc3cnc(Nc4ccc5nc[nH]c5c4)nc23)CC1 (stereo unspecified) | 3.63 °C
